Source: PubChem BioAssay (NCATS)
Results filed as inconclusive are left out. Active and inactive are the calls of the source. Unless noted, calls follow the shape of the dose curve; as a rule, active = well fitted curve in the direction sought with a large enough effect; inconclusive = small, poorly fitted or top-dose-only effect, or another doubt; inactive = no such curve, though single readings can be large; an effect the other way counts as inactive or inconclusive.

Legend:
[1] = P-glycoprotein substrates identified in KB-8-5-11 adenocarcinoma cell line, qHTS therapeutic library screen (AID 1346987); also: nearly all actives have a fitted effect of over 65% in size; also: potency is read from the fitted curve at half-maximal effect
Outline: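 KB-8-5-11, a colchicine-selected P-gp-overexpressing KB-3-1 subline, was grown without colchicine for the assay. Cells were seeded at 500 cells/well, dosed in concentration-response and incubated 72 h at 37 degree C, 5% CO2. Viability was read by CellTiter-Glo luminescence.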

[2] = Primary qHTS for inhibitors of nuclear receptor binding SET domain protein 2 (NSD2) in an isogenic RCH-ACV NSD2 p.E1099K mutant (9B) (AID 1645876); also: nearly all actives have a fitted effect of over 70% in size; also: potency is read from the fitted curve at half-maximal effect
[3] = Primary qHTS for inhibitors of nuclear receptor binding SET domain protein 2 (NSD2) in an RCH-ACV wild type WT cells (2C) (AID 1645877); also: nearly all actives have a fitted effect of over 70% in size; also: potency is read from the fitted curve at half-maximal effect
HaCat [4] = assay: Cytotoxic Profiling of Annotated Libraries Using Quantitative High-Throughput Screening (AID 1296008); conditions: Five cell lines viability, CellTiter-Glo ATP luminescence, 48-72 h; max response: stronger effect = lower value; also: nearly all actives have a fitted effect of over 60% in size; also: potency is read from the fitted curve at half-maximal effect; as to max response: % is scaled to controls: 0 for no effect and ±100 for the full control effect
Outline: (§1)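 Compounds were pin-transferred onto cells and incubated 48 or 72 hr at 37 degree Celsius, 95% humidity. CellTiter-Glo was added, plates sat 10 min at room temperature, then ATP-coupled luminescence was imaged as the viability read-out.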

NIH3T3 [5] = assay: as above; conditions: Five cell lines viability, CellTiter-Glo ATP luminescence, 48-72 h; max response: stronger effect = lower value
Outline: as §1

HeLa = assay: Primary qHTS to identify gynecologic anti-cancer compounds using libraries of approved drugs and bioactive compounds (AID 1345084); conditions: Gynecologic cancer cell panel viability, ATPlite luminescence, 48 h; series mostly up to 57.5 µM; also: nearly all actives have a fitted effect of over 55% in size; also: potency is read from the fitted curve at half-maximal effect
Outline: (§2)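 Luminescence from the ATPlite ATP-monitoring reagent indicates viable cell number; lower signal means cytotoxicity. Cells received compound 16 h after seeding and were exposed for 48 h across five concentrations.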

SKOV3 = assay: as above; conditions: Gynecologic cancer cell panel viability, ATPlite luminescence, 48 h; series mostly up to 57.5 µM
Outline: as §2

[6] = system: Zika virus NS2B-NS3 protease (unlinked complex); assay: Primary screen GU Rhodamine qHTS for Zika virus inhibitors: Unlinked NS2B-NS3 protease assay (AID 1347159); also: % is scaled to controls: 0 for no effect and ±100 for the full control effect; nearly all actives have a fitted effect of over 60% in size
Outline: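 Percent inhibition derives from the 15-min fluorescence change (ex 480, em 540 nm), normalized to no-enzyme and no-inhibitor wells. Reactions contained 25 nM NS2B-NS3 complex and 1.5 microM substrate in 10 mM Tris-HCl pH 8.0.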

[7] = target: Cytochrome P450 2D6 (Homo sapiens) (UniProt P10635); assay: Cytochrome P450 family 2 subfamily D member 6 (CYP2D6) small molecule antagonists: luciferase biochemical (cell-free) qHTS assay (AID 1645840; active = well fitted curve in the direction sought with a large enough effect in the repeat runs; an effect the other way counts as inactive or inconclusive; also: nearly all actives have a fitted effect of over 55% in size; also: potency is read from the fitted curve at half-maximal effect)
Outline: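 P450-Glo luminescent screen: recombinant CYP2D6 enzyme–proluciferin substrate mix preincubated with compound 10 min at room temperature, then NADPH regeneration added for 1 h at room temperature. Detection reagent added for 20 min; luciferin light read as relative luminescence units.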

[8] = target: Cytochrome P450 2C9 (Homo sapiens) (UniProt P11712); assay: Cytochrome P450 family 2 subfamily C member 9 (CYP2C9) small molecule antagonists: luciferase biochemical (cell-free) qHTS assay (AID 1645842; active = well fitted curve in the direction sought with a large enough effect in the repeat runs; an effect the other way counts as inactive or inconclusive; also: nearly all actives have a fitted effect of over 55% in size; also: potency is read from the fitted curve at half-maximal effect; as to activity change, negative = inhibition: % is scaled to controls: 0 for no effect and ±100 for the full control effect)
Outline: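 Luminescence, after 20 min with luciferin detection reagent, reflected CYP2C9 turnover during a 1 h NADPH-driven reaction at 37C. Enzyme-substrate mix contained 0.4% bovine serum albumin and was preincubated with compound 10 min at room temperature.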

HACAT [9] = assay: qHTS assay to identify novel small-molecules to repurpose for Merkel cell carcinoma treatment (AID 1296009); conditions: MCC and control cell lines, CellTiter-Glo viability, 72 h; at 44.8 µM (top of the series) unless noted; also: nearly all actives have a fitted effect of over 60% in size
Outline: (§3)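 qHTS format: cells treated with library compounds in DMSO across 8 (NPC) or 11 (MIPE) concentrations. Readout after 72 hr at 37 degree celsius was CellTiter-Glo luminescence.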

[10] = P-glycoprotein substrates identified in KB-3-1 adenocarcinoma cell line, qHTS therapeutic library screen (AID 1346986); also: nearly all actives have a fitted effect of over 60% in size
Outline: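 Resistance attributable to P-gp was assessed by comparing AC50 in KB-8-5-11 with parental KB-3-1 and by tariquidar reversal. Cells were exposed 72 h and viability read by CellTiter-Glo.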

CRL-7250 = normal cell line; assay: qHTS assay to identify novel small-molecules to repurpose for Merkel cell carcinoma treatment (AID 1296009); conditions: MCC and control cell lines, CellTiter-Glo viability, 72 h; series mostly up to 92 µM; also: nearly all actives have a fitted effect of over 60% in size
Outline: as §3

[11] = target: Catechol O-methyltransferase (Homo sapiens) (UniProt P21964); assay: Confirmatory Screen for Target Class Profiling of Small Molecule Inhibitors of Methyltransferases (AID 1745852); conditions: MTase-Glo luminescence, SAH detection, recombinant enzyme; measured here: COMT max response; stronger effect = lower value; as to activity change, negative = inhibition: % is scaled to controls: 0 for no effect and ±100 for the full control effect
[12] = target: Guanidinoacetate N-methyltransferase (Homo sapiens) (UniProt Q14353); assay: as above; conditions: activity change, negative = inhibition: at 57.3 µM (top of the series) unless noted
[13] = target: Nicotinamide N-methyltransferase (Homo sapiens) (UniProt P40261); assay: as above; conditions: MTase-Glo luminescence, SAH detection, recombinant enzyme; measured here: NNMT max response; stronger effect = lower value
[14] = target: Phenylethanolamine N-methyltransferase (Homo sapiens) (UniProt P11086); assay: as above; conditions: MTase-Glo luminescence, SAH detection, recombinant enzyme; measured here: PNMT max response; stronger effect = lower value
NIH3T3 [15] = assay: qHTS assay to identify novel small-molecules to repurpose for Merkel cell carcinoma treatment (AID 1296009); conditions: MCC and control cell lines, CellTiter-Glo viability, 72 h; at 44.8 µM (top of the series) unless noted; also: nearly all actives have a fitted effect of over 60% in size
Outline: as §3

HEK293 = assay: Cytotoxic Profiling of Annotated Libraries Using Quantitative High-Throughput Screening (AID 1296008); conditions: Five cell lines viability, CellTiter-Glo ATP luminescence, 48-72 h; max response: stronger effect = lower value; also: nearly all actives have a fitted effect of over 60% in size; also: potency is read from the fitted curve at half-maximal effect; as to max response: % is scaled to controls: 0 for no effect and ±100 for the full control effect
Outline: as §1

[16] = qHTS drug screen for cell cycle checkpoint inhibitors in PARPi-resistant BRCA-mutant ovarian cancer cell lines. (AID 1963452; calls by dose curve); conditions: PEO1/OlaR viability, CellTiter-Glo luminescence, 96 h, stronger effect = lower value
Outline: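 PEO1, PEO4 and PEO1/OlaR ovarian cancer cells, 600 per well, exposed 96 h at 37C to a dilution series. Viability read by CellTiter-Glo luminescence, normalized to DMSO and empty wells; activity summarized as Z-AUC.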

Sequence of Cytochrome P450 2C9 (Homo sapiens) (P11712 whole entry, looked up): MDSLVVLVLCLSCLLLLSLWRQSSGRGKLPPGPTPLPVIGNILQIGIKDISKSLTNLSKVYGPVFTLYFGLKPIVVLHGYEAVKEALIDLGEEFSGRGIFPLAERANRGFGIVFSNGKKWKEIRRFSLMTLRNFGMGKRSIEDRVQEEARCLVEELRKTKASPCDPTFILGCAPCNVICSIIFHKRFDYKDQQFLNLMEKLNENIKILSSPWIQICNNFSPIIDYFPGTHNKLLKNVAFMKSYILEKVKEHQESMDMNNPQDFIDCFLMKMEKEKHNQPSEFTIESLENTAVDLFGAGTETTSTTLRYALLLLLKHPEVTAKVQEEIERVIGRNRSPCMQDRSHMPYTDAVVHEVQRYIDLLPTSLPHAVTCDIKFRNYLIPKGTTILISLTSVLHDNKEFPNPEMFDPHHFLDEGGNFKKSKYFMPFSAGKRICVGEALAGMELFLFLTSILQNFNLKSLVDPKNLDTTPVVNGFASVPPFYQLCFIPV
Sequence of Cytochrome P450 2D6 (Homo sapiens) (P10635 whole entry, looked up): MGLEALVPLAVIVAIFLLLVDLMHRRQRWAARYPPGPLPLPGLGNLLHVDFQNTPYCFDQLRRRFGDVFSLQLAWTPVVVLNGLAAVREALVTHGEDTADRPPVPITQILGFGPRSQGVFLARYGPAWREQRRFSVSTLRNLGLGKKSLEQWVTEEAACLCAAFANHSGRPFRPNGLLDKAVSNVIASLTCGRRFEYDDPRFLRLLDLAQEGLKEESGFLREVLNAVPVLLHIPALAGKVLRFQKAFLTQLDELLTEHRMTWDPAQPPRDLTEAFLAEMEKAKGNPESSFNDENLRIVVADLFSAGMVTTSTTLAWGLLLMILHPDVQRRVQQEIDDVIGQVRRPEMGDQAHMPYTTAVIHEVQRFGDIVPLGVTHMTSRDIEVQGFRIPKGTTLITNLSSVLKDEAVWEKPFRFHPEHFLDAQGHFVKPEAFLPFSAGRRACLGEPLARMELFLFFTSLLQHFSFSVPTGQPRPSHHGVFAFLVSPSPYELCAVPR
Sequence of Phenylethanolamine N-methyltransferase (Homo sapiens) (P11086 whole entry, looked up): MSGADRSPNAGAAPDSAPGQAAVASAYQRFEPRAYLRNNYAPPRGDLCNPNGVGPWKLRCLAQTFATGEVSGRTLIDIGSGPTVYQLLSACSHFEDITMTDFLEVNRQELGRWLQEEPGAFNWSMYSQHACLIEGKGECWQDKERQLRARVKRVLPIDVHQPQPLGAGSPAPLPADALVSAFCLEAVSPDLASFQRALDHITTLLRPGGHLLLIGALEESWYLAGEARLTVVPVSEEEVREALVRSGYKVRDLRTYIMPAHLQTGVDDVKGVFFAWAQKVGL
Sequence of Nicotinamide N-methyltransferase (Homo sapiens) (P40261 whole entry, looked up): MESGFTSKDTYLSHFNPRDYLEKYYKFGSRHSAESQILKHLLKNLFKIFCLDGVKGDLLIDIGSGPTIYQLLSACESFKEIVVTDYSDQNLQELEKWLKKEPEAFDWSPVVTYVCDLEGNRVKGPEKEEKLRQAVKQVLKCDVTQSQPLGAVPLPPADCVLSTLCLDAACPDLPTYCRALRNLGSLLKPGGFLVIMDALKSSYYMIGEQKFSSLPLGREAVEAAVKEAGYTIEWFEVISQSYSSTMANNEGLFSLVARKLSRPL
Sequence of Catechol O-methyltransferase (Homo sapiens) (P21964 whole entry, looked up): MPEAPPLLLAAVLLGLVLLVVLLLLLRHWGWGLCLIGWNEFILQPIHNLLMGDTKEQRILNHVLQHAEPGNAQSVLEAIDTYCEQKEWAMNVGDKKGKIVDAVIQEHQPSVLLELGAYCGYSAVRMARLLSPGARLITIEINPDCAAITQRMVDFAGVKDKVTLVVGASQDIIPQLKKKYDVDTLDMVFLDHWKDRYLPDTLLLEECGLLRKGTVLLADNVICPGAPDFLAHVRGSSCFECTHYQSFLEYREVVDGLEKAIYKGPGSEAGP

CC[C@@H]1C[C@H]2CC[C@H](O2)[C@H](C)C(=O)O[C@@H](C)C[C@@H]2CC[C@@H](O2)[C@@H](C)C(=O)O[C@H](C)C[C@H]2CC[C@H](O2)[C@H](C)C(=O)O[C@@H](C)C[C@@H]2CC[C@@H](O2)[C@@H](C)C(=O)O1
active: Potency [1] 1.22 µM | Potency [2] 0.0216 µM | Potency [3] 0.0242 µM | Potency (HaCat [4]) 0.485 µM | Potency (NIH3T3 [5]) 0.0862 µM | Potency (HeLa) 0.562 µM | Potency (SKOV3) 0.562 µM

NCCCCCNC1(c2ccccc2)CCCCC1
active: Potency [7] 2.13 µM
inactive: Potency [1] | Potency [6] | Potency [8] | outcome (HaCat [4]) | max response (NIH3T3 [5]) -1.15% | outcome (HACAT [9]) | Potency (HeLa) | Potency (SKOV3)

CCC(C)C1NC(=O)C(C(C)=O)=C1O (configuration not stated)
inactive: Potency [6] | outcome (HaCat [4]) | outcome (HACAT [9]) inactive [at 92 µM] | Potency (SKOV3)

c1ccc(C2(c3ccccc3)OC[C@@H]([C@H]3CCCCN3)O2)cc1
active: Potency [7] 0.849 µM
inactive: Potency [6] | max response (HaCat [4]) 4.38% | max response (NIH3T3 [5]) 0.771% | Potency (HeLa) | Potency (SKOV3)

C[C@H]1CN(CC[C@H](O)C2CCCCC2)CC[C@@]1(C)c1cccc(O)c1
inactive: Potency [1] | Potency [6] | max response (HaCat [4]) 3.77% | max response (NIH3T3 [5]) -4.6% | Potency (HeLa) | Potency (SKOV3)
active: Potency [7] 5.35 µM

CCCN(CCC)CCc1ccc(OC)c(OCCc2ccccc2)c1
inactive: Potency [10] | Potency [1] | Potency [6] | max response (HaCat [4]) -13.9% | max response (NIH3T3 [5]) 1.81% | Potency (SKOV3)
active: Potency [7] 0.213 µM

CCOC(=O)Nc1ccc(NCc2c(C)cc(C)cc2C)cc1N
inactive: Potency [6] | Potency [8] | max response (NIH3T3 [5]) 0.149% | Potency (CRL-7250) | Potency (HeLa) | Potency (SKOV3)
active: Potency [7] 2.13 µM | Potency [2] 18.3 µM | Potency [3] 9.16 µM

Cc1[nH]c2ccc(Cl)cc2c1CCN(C)C
-4.16%: activity [11]
-4.68%: activity [13]
active: Potency [7] 3.38 µM
-1.82%: activity change, negative = inhibition [12]
inactive: Potency [1] | Potency [6] | Potency [8] | Potency [2] | outcome (NIH3T3 [5]) | outcome (NIH3T3 [15])
-3.11%: activity [14]

COC1CC(OC2CCC3(C=O)C(CCC4C3CCC3(C)C(C5=CC(=O)OC5)CCC43O)C2)OC(C)C1O (configuration not stated)
inactive: max response (NIH3T3 [5]) 0.727%
active: Potency [1] 0.178 µM | Potency [2] 0.0796 µM | Potency (HEK293) 0.112 µM | Potency (HaCat [4]) 2.82 µM | Potency (HeLa) 0.224 µM | Potency (SKOV3) 0.199 µM

CCOC(=O)c1ccc(-c2ccc(OC(=O)N(C)Cc3cccc(-c4ccncc4)c3)cc2)cc1
active: Potency [7] 6.74 µM | Potency [8] 0.952 µM | Potency (HEK293) 9.2 µM
inactive: Potency [1] | Potency [2] | Potency [3] | max response (HaCat [4]) -8.03% | Potency (HeLa) | Potency (SKOV3)

C[C@@H](CN1CCC2(CC1)C(=O)NCN2c1cccc(F)c1)NC(=O)c1ccc(Br)cc1
active: Potency [7] 4.77 µM | Potency [8] 9.52 µM | Potency [2] 11.5 µM
inactive: Potency [6] | Potency (CRL-7250) | Potency (HeLa)

CC12Cc3cn[nH]c3C=C1CCC1C2CCC2(C)C1CCC2(C)O (configuration not stated)
inactive: max response (HaCat [4]) -0.609% | max response (NIH3T3 [5]) -0.979% | Potency (CRL-7250) | Potency (HeLa) | Potency (SKOV3)

C[C@]12CC[C@H](O)CC1=CC[C@@H]1C2CC[C@]2(C)[C@@H](C3=CC(=O)OC3)CC[C@]12O (some centres not stated)
active: Potency [1] 10.1 µM | Potency [2] 3.19 µM | Potency [3] 4.5 µM
inactive: Potency [6] | max response (NIH3T3 [5]) -1.39%

COc1cccc(NCC(F)Cn2c3ccc(Br)cc3c3cc(Br)ccc32)c1 (configuration not stated)
active: Potency [1] 14.6 µM | Potency [8] 7.56 µM | Potency [3] 20.5 µM | Potency (HEK293) 13 µM | Potency (HaCat [4]) 8.2 µM | Potency (NIH3T3 [5]) 20.6 µM | Potency (SKOV3) 14.1 µM
inactive: Potency [6] | Potency [7] | Potency (HeLa)

Cc1ccccc1C1=CCN(C)CC1
inactive: Potency [1] | Potency [2] | Potency [3] | max response (HEK293) -19.5% | max response (HaCat [4]) -6.61% | Potency (HeLa)

COc1ccc(CCNCc2ccc(OC)c3ccccc23)cc1
active: Potency [2] 14.5 µM | Potency [3] 16.3 µM
inactive: Potency [6] | max response (NIH3T3 [5]) -21.8% | Potency (SKOV3)

CO/C1=C\C(C)=C\[C@@H](C)[C@@H](O)[C@@H](C)C/C(C)=C/C=C/[C@H](OC)[C@@H]([C@@H](C)[C@@H](O)[C@H](C)[C@@]2(O)C[C@@H](O)[C@H](C)[C@@H](C(C)C)O2)OC1=O
inactive: Potency [6]
active: Potency [1] 0.109 µM | Potency [2] 0.0483 µM | Potency [3] 0.0305 µM | Potency (HeLa) 0.126 µM

CO[C@H]1C[C@H](O[C@H]2CC[C@]3(CO)[C@H]4CC[C@]5(C)[C@@H](C6=CC(=O)OC6)CC[C@]5(O)[C@@H]4CC[C@]3(O)C2)O[C@H](C)[C@H]1O
inactive: max response (NIH3T3 [5]) 1.22%
active: Potency [2] 0.0502 µM | Potency [3] 0.0796 µM | Potency (HeLa) 0.199 µM | Potency (SKOV3) 0.158 µM

COc1cc2c(cc1O)C1(C)CCC(O)C(C)(C)C1CC2=O (configuration not stated)
inactive: Potency [10] | Potency [1] | Potency [6] | Potency [2] | Potency [3] | max response (HEK293) -7.2% | outcome (HaCat [4]) | outcome (NIH3T3 [5]) | outcome (HACAT [9]) | outcome (NIH3T3 [15]) | Potency (HeLa) | Potency (SKOV3)

COc1ccc2[nH]c(-c3ccccc3)c(CCN(C)C)c2c1
inactive: Potency [1] | Potency [6] | outcome (HaCat [4]) | max response (NIH3T3 [5]) -23.1% | Potency (CRL-7250) | outcome (HACAT [9]) | Potency (HeLa) | Potency (SKOV3)
active: Potency [7] 2.13 µM | Potency [8] 16.9 µM

C[C@H](Nc1ncnc2nc[nH]c12)c1nc2ccc(F)cc2c(=O)n1-c1ccccc1
0.609: Z-AUC ([16]; measured here: PEO1 parental Z-AUC)
inactive: Potency [6] | Z-AUC [16] 0.252 | Potency (HeLa) | Potency (SKOV3)
active: Potency [7] 15.1 µM | Potency [8] 12 µM | Potency (NIH3T3 [5]) 13 µM
0.915: Z-AUC ([16]; measured here: PEO4 Z-AUC)

CN1CN(c2ccccc2)C2(CCN(CCCC(=O)c3ccc(F)cc3)CC2)C1=O
active: Potency [2] 23 µM | Potency [3] 25.8 µM | Potency (HEK293) 14.6 µM
inactive: Potency [6] | max response (HaCat [4]) 2.53% | Potency (HeLa) | Potency (SKOV3)

CC(=O)NCCCOc1ccc(C(=O)N2CCC(N3C(=O)CCc4ccccc43)CC2)cc1
inactive: Potency [6] | Potency [7] | Potency [8] | max response (NIH3T3 [5]) -14% | Potency (HeLa) | Potency (SKOV3)
